About 14,000 (4.5%) of roughly 310,000 compounds showed an effect of 50% or more. Effects have a minus sign here. For the sample, strong results were picked, then their nearest neighbours and some compounds at random.
The compounds below were run against human ether-à-go-go-related gene (hERG) potassium channel (human, UniProt Q12809) (assay: primary screen, population patch clamp on CHO cells stably expressing hERG; higher = less effect of the substance).
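Note: peak tail current of the secondary pulse compared with the same well before compound.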

human ether-à-go-go-related gene (hERG) potassium channel, sequence (Q12809 whole entry, looked up): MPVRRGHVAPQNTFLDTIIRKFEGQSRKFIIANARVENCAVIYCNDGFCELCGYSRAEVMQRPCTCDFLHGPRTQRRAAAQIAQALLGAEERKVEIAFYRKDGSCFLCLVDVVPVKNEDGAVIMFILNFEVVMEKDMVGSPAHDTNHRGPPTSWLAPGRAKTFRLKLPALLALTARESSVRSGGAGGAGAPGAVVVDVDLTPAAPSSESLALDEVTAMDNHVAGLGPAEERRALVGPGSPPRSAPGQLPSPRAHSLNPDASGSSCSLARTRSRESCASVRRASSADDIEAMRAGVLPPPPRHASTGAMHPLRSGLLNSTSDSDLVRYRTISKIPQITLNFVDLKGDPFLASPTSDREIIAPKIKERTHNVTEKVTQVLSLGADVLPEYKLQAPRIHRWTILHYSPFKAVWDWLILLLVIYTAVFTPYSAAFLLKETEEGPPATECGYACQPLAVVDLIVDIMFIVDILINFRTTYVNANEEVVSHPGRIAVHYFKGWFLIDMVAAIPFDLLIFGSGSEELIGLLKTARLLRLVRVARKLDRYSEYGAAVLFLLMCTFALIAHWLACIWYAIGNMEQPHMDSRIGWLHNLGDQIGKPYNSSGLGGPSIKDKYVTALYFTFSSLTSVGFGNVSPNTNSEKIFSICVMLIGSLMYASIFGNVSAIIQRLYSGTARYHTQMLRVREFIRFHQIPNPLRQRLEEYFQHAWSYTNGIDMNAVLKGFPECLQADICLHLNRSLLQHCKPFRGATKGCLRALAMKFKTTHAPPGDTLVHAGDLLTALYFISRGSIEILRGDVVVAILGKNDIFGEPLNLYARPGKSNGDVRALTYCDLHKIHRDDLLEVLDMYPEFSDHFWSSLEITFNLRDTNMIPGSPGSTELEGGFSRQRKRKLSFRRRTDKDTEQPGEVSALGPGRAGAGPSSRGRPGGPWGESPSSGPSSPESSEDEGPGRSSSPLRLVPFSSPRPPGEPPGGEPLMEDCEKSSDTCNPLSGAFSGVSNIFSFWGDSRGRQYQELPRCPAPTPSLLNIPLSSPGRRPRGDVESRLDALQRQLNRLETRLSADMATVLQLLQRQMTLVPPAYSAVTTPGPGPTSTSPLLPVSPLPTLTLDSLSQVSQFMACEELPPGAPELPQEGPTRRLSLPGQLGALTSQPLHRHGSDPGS

SMILES | hERG current change (%, negative = inhibition) at 10uM [%]
Cc1cccn2cc(CNc3ccccc3)nc12 | -4.15
CCCCOc1ccc(C(O)(CCC)CCN2CCOCC2)cc1 (stereo not drawn) | -51.2
CCc1ccc(-c2cc3c(=O)n(CC(=O)NCCN4CCCCC4C)nc(C)n3n2)cc1 (stereo not drawn) | -57.5
O=C(CCc1ccccc1)Nc1ccnn1C1CCN(Cc2ccc(OCCO)cc2)CC1 | -65.3
CCCCn1c(CN2CCN(C)CC2)nc2ccccc21 | -67.1
O=C(Nc1ccc(C(=O)O)cc1)/C(=C\c1ccco1)NC(=O)c1ccccc1 | 21.2
O=C(NC1CCCCC1)c1cc(S(=O)(=O)N2CCOCC2)c(Cl)cc1Cl | 13.6
COc1cc2ncnc(NCc3ccc(C)o3)c2cc1OC | -11.5
CCOC(=O)CN1N=C(c2ccc(C)cc2)CCC1=O | -47.2
C=C1C(=O)[C@@]23[C@H](O)C[C@@H]4C(C)(C)CC[C@H](O)[C@]4(C)[C@@H]2C[C@H](O)[C@@H]1[C@H]3O | -0.141
C=CCSC(CC)(CC)C(N)=O | 3.1
CC(C1CC2CCC1C2)N1CC(O)=C(c2nc3ccccc3[nH]2)C1=N (stereo not drawn) | -17.9
Cc1cc(NC(=O)c2ccc(Cl)cc2)n(-c2ccccc2)n1 | -1.41
COc1ccc(Oc2ccccc2/C=N/O)cc1 | 4.99
COc1ccc(C(CNC(=O)c2ccc(OC)c(S(=O)(=O)N3CCCC3)c2)N2CCCC2)cc1 (stereo not drawn) | 9.12
Cc1cc(Cl)ccc1OCC(=O)NNC(=O)C1CCN(c2ncnc3sc(C)c(C)c23)CC1 | 5.64
O=C1COc2ccc(C(=O)CSc3nnc(NCc4ccccc4)s3)cc2N1 | -9.48
COC(=O)C1=C(c2ccccc2OCc2ccccc2)C[C@@H]2CC[C@H]1N2C(=O)NCc1ccc(C(F)(F)F)cc1 | -4.61
Cc1oc(-c2ccc(Cl)cc2)cc1C(=O)NC1CCN(Cc2ccccc2)CC1 | 1.09
CC#CCC(CC#CC)c1nc2ccccc2c(=O)n1N | -1.36
CCC(=O)NC(NC(=S)Nc1ccccc1Br)C(Cl)(Cl)Cl (stereo not drawn) | 18.2
Cc1ccc(NC(=O)CSc2nnc(C3COc4ccccc4O3)o2)c(Cl)c1 (stereo not drawn) | 12.5
O=C1CCc2cc(S(=O)(=O)N3CCC(C(=O)NC4CCCCCCC4)CC3)ccc2N1 | 10.8

SMILES | hERG current change (%, negative = inhibition) at 10uM [%]
O=S(=O)(Nc1ccc(-c2ccc3nncn3n2)cc1)c1cccs1 | 15.4
Cc1ccc(C)c(Nc2ccc(C(=O)NCCc3ccccc3)cn2)c1 | -20.9
COc1cccc(C(c2c(C)[nH]n(-c3ccccc3)c2=O)c2c(C)[nH]n(-c3ccccc3)c2=O)c1O | -4.28
O=C(N=C1SC2CS(=O)(=O)CC2N1c1ccccc1F)C1CCCCC1 (stereo not drawn) | 8
CC(C)(C)[C@H]1CCC(=O)N([C@H](CSc2ccccc2)Cc2ccccc2)CC1 | -3.06
CCC1CCCCN1C(=S)Nc1cccc(S(=O)(=O)N(C)C)c1 (stereo not drawn) | -6.73
N#Cc1ccc(Oc2cccc3cccnc23)c([N+](=O)[O-])c1 | -79.1
COc1ccc(C(c2nnnn2Cc2ccccc2)N2CCN(c3nc4ccccc4s3)CC2)cc1 (stereo not drawn) | 13.7
CC(=O)c1ccc(OCC(=O)N2CCN(S(=O)(=O)c3ccc(C)cc3C)CC2)cc1 | -61.6
COC(=O)C1=C(COc2ccccc2)NC(=O)NC1c1ccc(Br)cc1 (stereo not drawn) | 0.599
COc1ccc(-c2nn(-c3ccccc3C)cc2CNCCc2cnc[nH]2)cc1F | -70.6
COc1ccc(-c2nc(-c3ccncc3)no2)cc1 | 10.5
Cc1ccc(CN2CCN(Cc3cnc(C)s3)CC2CCO)o1 (stereo not drawn) | -1.95
c1ccc(-c2cc(-c3ccccc3)[nH]n2)cc1 | 12.3
COc1ccc(Nc2nc(N3CCCCC3)nc3ccccc23)c(OC)c1 | -62.9
COCC(C)n1c(C)cc(C(=O)COC(=O)/C=C/c2cccc(F)c2)c1C (stereo not drawn) | -31.6
COc1ccc(-n2ccnc2CN2CCCC(CO)(Cc3cccc(OC)c3)C2)cc1 (stereo not drawn) | -24.2
COc1ccc2oc(C(=O)NCc3ccccc3CN3CCCC3)c(C)c2c1 | -66.1
COC(=O)c1ccc(COC(=O)CNC(=O)CNC(=O)c2ccc(OC)cc2)cc1 | -6.8
CSc1ccc(CNc2cccc3ccccc23)cc1 | 2.23
O=C(Nc1cccnc1)c1cc(-c2ccc(F)cc2)on1 | 10.9
Cc1ccc(N(CCC#N)C(=O)COC(=O)c2cc(C)oc2C)cc1 | -15.3

Reference: PMC4336329 (PLoS ONE, 2015)
